# Bioassay records from PubChem.
# Only some compounds are listed: those with a hit (about 1.1% of all), similar ones and a draw of the others.
# LAP4 TOR yeast – modulators of TOR pathway LAP4-GFP in S. cerevisiae | S. cerevisiae LAP4-GFP multiplex, flow cytometry GFP, 3 h; median GFP as percent of DMSO wells | GFP response vs DMSO, % at 10 µM | actives 0.34% (n = 320,000) | AID 2023;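 active = GFP response vs DMSO above a set limit, about the screen mean plus 3 SD, cut at about 150% in these data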
# AGP1-GFP MLPCN – alters AGP1-GFP fluorescence in TOR pathway yeast screen; S. cerevisiae AGP1-GFP multiplex flow cytometry, 3 h; GFP as percent of DMSO wells; GFP response vs DMSO, % at 10 µM; actives 0.02% (n = 320,000); AID 2066;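 active = GFP response relative to DMSO above a set limit, near screen average plus 3 SD, cut at about 150% in these data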;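 also: median GFP channel fluorescence of the gated AGP1 strain per well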
# VLA-4 inh – inhibition in a human VLA-4 binding assay; inhibition, % (about 7 µM as worked out from the volumes in the protocol); VLA-4 expressing cells, ligand binding flow cytometry; P13612; actives 0.2% (n = 330,000); in the data active = inhibition above about 50%
# Target sequence (P13612 whole entry, looked up): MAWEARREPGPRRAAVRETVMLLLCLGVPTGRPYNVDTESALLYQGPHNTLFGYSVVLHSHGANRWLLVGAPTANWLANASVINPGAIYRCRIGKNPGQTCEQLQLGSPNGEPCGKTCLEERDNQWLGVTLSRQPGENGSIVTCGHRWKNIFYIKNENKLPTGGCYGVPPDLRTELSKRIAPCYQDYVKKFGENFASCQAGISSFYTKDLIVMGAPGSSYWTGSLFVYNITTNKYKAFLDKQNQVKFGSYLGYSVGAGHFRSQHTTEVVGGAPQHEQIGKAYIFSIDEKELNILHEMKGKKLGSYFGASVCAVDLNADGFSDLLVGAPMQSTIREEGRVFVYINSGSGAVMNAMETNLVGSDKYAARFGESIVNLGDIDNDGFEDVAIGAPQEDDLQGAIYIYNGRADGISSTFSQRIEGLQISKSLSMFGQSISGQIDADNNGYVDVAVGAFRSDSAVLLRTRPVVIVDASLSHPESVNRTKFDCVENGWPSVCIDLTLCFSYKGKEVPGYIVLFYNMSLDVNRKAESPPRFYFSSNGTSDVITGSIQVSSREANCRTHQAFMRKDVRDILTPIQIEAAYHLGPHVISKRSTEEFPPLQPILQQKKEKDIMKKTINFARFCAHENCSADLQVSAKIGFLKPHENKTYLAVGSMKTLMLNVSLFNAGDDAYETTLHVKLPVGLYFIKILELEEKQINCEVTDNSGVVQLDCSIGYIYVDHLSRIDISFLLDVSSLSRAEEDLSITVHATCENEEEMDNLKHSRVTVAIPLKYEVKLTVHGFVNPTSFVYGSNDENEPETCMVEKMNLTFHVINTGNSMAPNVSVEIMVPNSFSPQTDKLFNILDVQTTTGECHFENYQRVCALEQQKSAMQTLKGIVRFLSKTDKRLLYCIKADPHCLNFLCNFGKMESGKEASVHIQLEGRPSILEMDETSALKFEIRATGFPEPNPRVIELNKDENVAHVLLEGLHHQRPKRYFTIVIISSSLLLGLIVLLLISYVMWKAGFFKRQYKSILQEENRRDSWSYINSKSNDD
# RPL19A TOR yeast – alters RPL19A-GFP fluorescence in TOR pathway yeast screen; actives 0.3% (n = 330,000); S. cerevisiae RPL19A-GFP strain, flow cytometry, 3 h; stronger effect = lower value; percent response vs DMSO, % at 10 µM; AID 2025;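 active = percent response vs DMSO below 50%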;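 also: median channel GFP fluorescence of the barcoded RPL19A-GFP strain; ratio of sample median GFP to plate DMSO average so 100% = DMSO; lower means less RPL19A-GFP as with rapamycin TOR inhibition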
# MEP2 TOR yeast – modulators of TOR pathway MEP2-GFP in S. cerevisiae; S. cerevisiae MEP2-GFP strain, flow cytometry GFP, 3 h; 100% = DMSO control level; GFP response vs DMSO, % at 10 µM; AID 2016; actives 0.51% (n = 330,000);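 active = GFP response versus DMSO above a set limit, roughly screen mean plus 3 SD, cut at about 180% in these data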;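 also: median GFP fluorescence of the barcode-gated MEP2-GFP cells per well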
# CIT2 TOR yeast – modulators of TOR pathway CIT2-GFP in S. cerevisiae; S. cerevisiae CIT2-GFP strain, flow cytometry, 3 h; 100 means same as DMSO wells; GFP response vs DMSO, % at 10 µM; actives 0.065% (n = 320,000); AID 2029;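 active = GFP response relative to DMSO above a set limit, near the screen mean plus 3 SD, cut at about 150% in these data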;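 also: ratio of well median GFP fluorescence to mean of DMSO wells on the plate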
# LAP4 cherry2 – yeast LAP4-GFP modulation, second cherry pick; shares compounds with LAP4 TOR yeast; S. cerevisiae LAP4-GFP strain, flow cytometry GFP, 3 h; GFP response vs DMSO, % at 10 µM; actives 20% (n = 590);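 active = GFP signal as percent of the solvent control above about 150%, meaning raised reporter expression, limit read from the data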;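 also: ratio of well median GFP fluorescence to plate DMSO mean so 100% = DMSO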
# MEP2-GFP pick2 – reconfirmed MEP2-GFP TOR pathway modulator in yeast; S. cerevisiae MEP2-GFP strain, flow cytometry GFP, 3 h; actives 10% (n = 590); GFP response vs DMSO, % at 10 µM; shares compounds with LAP4 TOR yeast;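 active = GFP signal above 150% of the solvent control wells, that is a rise of more than half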;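 also: median channel GFP fluorescence of all gated yeast cells per well; ratio of median GFP to plate DMSO average so 100% = DMSO level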
# RPL19A GFP CP2 – reconfirmed modulator of RPL19A-GFP TOR reporter in yeast | actives 3% (n = 590) | S. cerevisiae RPL19A-GFP strain, flow cytometry GFP, 3 h; stronger effect = lower value; 100% means same as DMSO wells | GFP response vs DMSO, % at 10 µM | shares compounds with LAP4 TOR yeast;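 active = under 65% GFP response relative to DMSO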;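 also: median GFP channel fluorescence per well over the all cells gate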
# CIT2-GFP pick2 – yeast CIT2-GFP TOR reporter modulation, second cherry pick. GFP response vs DMSO, % at 10 µM. actives 8% (n = 590). S. cerevisiae CIT2-GFP strain, flow cytometry GFP, 3 h; DMSO control wells read 100%. shares compounds with LAP4 TOR yeast;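 active = GFP response vs DMSO above about 150%, limit read from the data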;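 also: median green fluorescence per well over all gated yeast cells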
# AGP1-GFP pick2 – yeast AGP1-GFP TOR reporter modulation, second cherry pick; shares compounds with LAP4 TOR yeast; S. cerevisiae AGP1-GFP strain, flow cytometry GFP, 3 h; percent response vs DMSO, % at 10 µM; 590 tested, under 10 active; AID 2643;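 active = over 150 percent of DMSO response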;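 also: median GFP channel fluorescence over all cells without mother daughter split; sample median GFP divided by mean DMSO control so 100% equals DMSO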
# Yeast autofluor – compound is autofluorescent in yeast s288c cells; 610 tested, under 10 active; AID 2757; shares compounds with LAP4 TOR yeast; fluorescence change (kMESF span) at 33 µM; S. cerevisiae s288c, 520 nm autofluorescence, flow cytometry, 3 h; stronger effect = higher value; zero means same as solvent-only cells;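 active = fluorescence span over the dose series, or activity score, above about 33, limit read from the data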
# Yeast autofl DR – TOR screen hit shows autofluorescence in yeast s288c. shares compounds with LAP4 TOR yeast. S. cerevisiae s288c parental, compound autofluorescence, flow cytometry, 3 h. fluorescence change (span) at 33 µM. 110 tested, under 10 active;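 active = fluorescence change span, or the activity score built from it, above 25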
# TORC1 bypass – stops wildtype yeast growth while TORC1 bypass cells still grow. shares compounds with LAP4 TOR yeast. 120 tested, under 10 active. S. cerevisiae BY4741 spot growth rating, 48-72 h; stronger effect = lower value. growth rating (0-3) at 30 µM;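 active = growth rating at most 1 for wild type yeast while the TORC1 bypass strain still grows fully, rated 3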
# * marks the source's active call; other numbers are inactive results; i = inactive; ? = inconclusive; . = not tested or not shown; + = active, no number; [ ] = another dose, or the depositor's remark.
SMILES,LAP4 TOR yeast,AGP1-GFP MLPCN,VLA-4 inh,RPL19A TOR yeast,MEP2 TOR yeast,CIT2 TOR yeast,LAP4 cherry2,MEP2-GFP pick2,RPL19A GFP CP2,CIT2-GFP pick2,AGP1-GFP pick2,Yeast autofluor,others
Cc1cc(NC(=O)CSc2nnc(Nc3ccccc3C)s2)no1,153*,104,7,91,82,87,103,105,98,107,100,.,
CCC(=O)OCC(=O)Nc1ccc(OC)cc1[N+](=O)[O-],91,90,12,94,102,86,.,.,.,.,.,.,
CS(=O)(=O)c1sc(C#N)c2c1C(=O)CC(c1ccccc1)C2 (configuration not stated),209*,95,25,89,99,82,.,.,.,.,.,0.92,
O=C(Nc1ccc2nc3n(c(=O)c2c1)CCCCC3)C(=O)N1CCN(c2ccc(F)cc2)CC1,103,103,30,100,103,102,.,.,.,.,.,.,
O=C(Nc1ccccc1)/C(=C/c1ccccc1)NC(=O)c1ccco1,100,98,3,96,98,106,.,.,.,.,.,.,
O=C(c1ccc(Cl)cc1)N1CCC(O)(CSc2ccccc2)CC1,93,26,19,63,160,101,105,107,99,103,96,.,
O=[N+]([O-])c1cc(O)c2ncccc2c1,169*,98,-9,101,104,124,.,.,.,.,.,0.71,Yeast autofl DR=1.9;TORC1 bypass=3
CN(C)c1ccc(C(=O)c2ccc(O)cc2O)cc1,206*,58,1,81,85,84,105,100,99,90,89,.,
COc1ccccc1N1CCN(CC(O)c2c(C)[nH]c3ccccc23)CC1 (configuration not stated),100,102,-3,104,108,100,.,.,.,.,.,.,
CC(=O)N1CC(=O)N(c2ccccc2)C1=O,100,102,10,104,105,104,.,.,.,.,.,.,
CC(C)(C)[C@H]1C=C(C(=O)Nc2ccccc2)O[C@@H](OCc2ccc(CO)cc2)C1,125,97,34,92,102,80,.,.,.,.,.,.,
C/C(=N/NC(=O)c1ccncc1)c1cc2ccc(O)cc2oc1=O,?,?,0,?,?,?,.,.,.,.,.,.,
O=[N+]([O-])c1ccc(S(=O)(=O)c2ccccc2)nc1,177*,94,-5,71,125,92,.,.,.,.,.,0.4,
CCN1CN=C(NS(=O)(=O)c2ccc(C)cc2)NC1,107,109,2,102,103,102,.,.,.,.,.,.,
Cc1cc([N+](=O)[O-])ccc1NC(=O)Nc1ccc(F)cc1F,171*,52,-6,59,109,71,101,102,96,100,97,.,
Cc1cc(Nc2cc(-c3ccccc3)nc(NCc3ccccc3)n2)n[nH]1,.,.,.,.,.,.,.,.,.,.,.,.,TORC1 bypass=3
CN(C)C(/C=C/Nc1ccc(Br)cc1)=C(C#N)C#N,88,88,2,86,87,.,.,.,.,.,.,.,
CC1(C)CC(N2CCCC2)=CC(=[N+]2CCCC2)C1,100,111,-4,100,104,106,.,.,.,.,.,.,
O=C(Nc1cccc(N=Cc2cc(Br)cc(Br)c2O)c1)c1ccco1,190*,86,26,71,96,85,146,128,71,117,99,.,
CC1=C(CC(=O)NCC(=O)NCC(=O)O)c2cc(F)ccc2/C1=C/c1ccc(S(C)=O)cc1 (configuration not stated),104,99,34,99,107,96,.,.,.,.,.,.,
CNc1nc(N)c([N+](=O)[O-])c(NCc2ccccc2)n1,91,106,3,104,104,102,.,.,.,.,.,.,Yeast autofl DR=0;TORC1 bypass=3
CCN(CC(=O)NCc1ccncc1)S(=O)(=O)c1ccccc1,96,97,-2,98,94,101,.,.,.,.,.,.,
COc1ccc(C=C2C(=O)c3ccccc3C2=O)cc1O,104,100,0,97,100,97,94,97,103,103,95,0.3,
CCCOC(=O)Nc1ccc(S(=O)(=O)Nn2cnnc2)cc1,99,99,2,95,99,95,.,.,.,.,.,.,
CCc1ccc(OCc2nnc(SCC(=O)N3CCOCC3)o2)cc1,98,106,0,107,103,101,.,.,.,.,.,.,
CCOC(=O)c1nn(-c2ccc(OCC)cc2)c2nc(-c3ccco3)c(C#N)c(=O)n12,96,82,6,64,130,100,97,105,100,103,103,.,
Cc1ccc2nc(/C(C#N)=C/c3ccc(O)c(O)c3)[nH]c2c1,148,109,i,115,189*,150*,.,.,.,.,.,0.41,
Cc1cc(C)cc(OCC(=O)OCC(=O)NC2CC2)c1,183*,112,7,84,100,80,97,102,101,98,102,.,
